Some test systems named below: T-47D breast; BT-549 breast; MDA-MB-435 melanoma; SW-620 colon; MCF7 breast; HCT-116 colon; HCC-2998 colon; KM12 colon.
Common to all, as to experiment: NCI-60 one-dose screen, 48 h (100 = growth as untreated, 0 = no growth, -100 = all killed)
Common to all, as to conditions: 10 µM unless noted

The panel holds about 83,000 compounds, 20% with a hit somewhere; the sample as a whole holds those more often.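 Cell lines were cultured in 96-well plates, exposed to a single compound concentration, and assessed for percent growth 48 hours later.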 Unmarked numbers belong to inactive results. The source made the active and inactive calls. Rule for the calls: active = growth percent below 10; inactive = the rest.

On to `Cc1cc(C(=C2C=CC(=Nc3ccccc3)C=C2)c2ccc(Nc3ccccc3)cc2)ccc1N`, for which the growth with T-47D breast is -50.1% (active); in the test with BT-549 breast, -88.9% (active); in the test with MDA-MB-435 melanoma, -68% (active); with SW-620 colon it was -70.4% (active); in the test with MCF7 breast it was -44.3% (active); in the test on HCT-116 colon, 0.559% (active). Further, the values for the growth in the test on HCC-2998 colon and with KM12 colon were -90.7% (active) and -89.2% (active), respectively.

Turning to `Oc1ccc2c(c1)CCc1ccccc1-2`, the growth in the test with T-47D breast was 86.3%; in the test with BT-549 breast, 106%; with MDA-MB-435 melanoma, 96.6%; with SW-620 colon, 103%; with MCF7 breast, 103%; in the test with HCT-116 colon, 97.7%. Moreover, the values for the growth in the test on HCC-2998 colon and with KM12 colon were 102% and 113%, respectively.

`COC(=O)c1nc(=S)[nH]c(C(=O)OC)c1C(=O)c1ccc(Cl)c(Cl)c1`: the growth in the test on T-47D breast is 100%; with BT-549 breast, 129%; in the test on MDA-MB-435 melanoma it was 106%; with SW-620 colon, 106%; with MCF7 breast, 97.4%; in the test on HCT-116 colon, 106%. Moreover, the values for the growth in the test on HCC-2998 colon and in the test with KM12 colon were 113% and 112%, respectively.

As for `CCN(CC)CCNc1ccc([N+](=O)[O-])c2sc3ccccc3c(=O)c12`, the growth with T-47D breast was 45.5%; with BT-549 breast, 72%; in the test with MDA-MB-435 melanoma, 18.4%; in the test on SW-620 colon, -5.78% (active); with MCF7 breast, 8.95% (active); with HCT-116 colon it was 17.9%. The growth in the test with HCC-2998 colon was 36.6%; in the test on KM12 colon, 22.9%.

In the case of `COc1cc2c(c(OC)c1OC)-c1ccc(NCc3ccccc3)c(=O)cc1[C@@H](NC(C)=O)CC2`, the growth with T-47D breast is 59.4%; in the test on BT-549 breast, 0.422% (active); in the test with MDA-MB-435 melanoma, -54.8% (active); with SW-620 colon it was 16.6%; in the test on MCF7 breast, 7.93% (active); in the test on HCT-116 colon, 9.33% (active). The growth in the test with HCC-2998 colon was 10.6%; in the test on KM12 colon, 12.7%.

In the case of `O=[N+]([O-])CC(O)c1ccccc1` (stereo unspecified), the growth in the test on T-47D breast was 100%; with BT-549 breast it was 112%; in the test with MDA-MB-435 melanoma, 91.1%; in the test on SW-620 colon, 105%; in the test on MCF7 breast, 81.1%; with HCT-116 colon, 78.6%. For the same molecule, the growth was 98.9% in the test with HCC-2998 colon and 97.4% with KM12 colon.

`COc1ccc2c(c1OC)OCC(CN(C)C)C2=O` (stereo unspecified): the growth in the test on T-47D breast is 69.5%; with BT-549 breast, 82.4%; with MDA-MB-435 melanoma, 96.1%; in the test with SW-620 colon it was -78.3% (active); in the test with MCF7 breast, 75%; in the test with HCT-116 colon, 77.6%. Besides, the growth in the test with HCC-2998 colon was 105%; in the test on KM12 colon, 96.8%.

As to `COC(=O)Nc1nc2ccc(C3(c4ccc(F)cc4)OCCO3)cc2[nH]1`, the growth in the test on T-47D breast was 47.1%; in the test with BT-549 breast, 47.5%; in the test with MDA-MB-435 melanoma, -53.3% (active); in the test with SW-620 colon, 30.7%; with MCF7 breast it was 15.7%; with HCT-116 colon, 25.2%. The values for the growth in the test on HCC-2998 colon and in the test on KM12 colon were 16.7% and 25.6%, respectively.

Regarding `O=Nc1ccc2ccccc2c1O`, the growth was 51.5% in the test with T-47D breast; 100% in the test on BT-549 breast; -73.9% (active) with MDA-MB-435 melanoma; 61.8% with SW-620 colon; 69.9% in the test with MCF7 breast; 6.58% (active) with HCT-116 colon. Besides, the growth in the test on HCC-2998 colon is 103%; in the test with KM12 colon, 79.3%.

With `CCCCCCCCCCCC(=O)OC(C)C(=O)NCCCC` (stereo unspecified), the growth in the test on T-47D breast was 97.9%; in the test on BT-549 breast it was 92.5%; in the test on MDA-MB-435 melanoma it was 112%; in the test on SW-620 colon, 98.5%; with MCF7 breast, 94.7%; in the test on HCT-116 colon, 94.4%. Further, the growth was 80.2% with HCC-2998 colon and 105% in the test with KM12 colon.

As to `C1=C(c2ccccc2)c2ccccc2C1`, the growth is 92.7% in the test with T-47D breast; 99.1% in the test with BT-549 breast; 93.1% in the test on MDA-MB-435 melanoma; 97.8% with SW-620 colon; 109% in the test on MCF7 breast; 95.8% in the test on HCT-116 colon. The growth is 91% in the test with HCC-2998 colon and 96.3% in the test with KM12 colon.

For the molecule `c1csc(-c2[nH]nc3c2CCc2ccccc2-3)c1`, the growth in the test with T-47D breast is -61.7% (active); with BT-549 breast, 98.5%; in the test with MDA-MB-435 melanoma, 104%; in the test with SW-620 colon it was 106%; in the test on MCF7 breast it was 5.26% (active); with HCT-116 colon, 99.1%. Also, the growth in the test with HCC-2998 colon was 43.6%; in the test on KM12 colon, 23.5%.

Regarding `Nc1ccc(-c2ccc(N)c(S(=O)(=O)O)c2)cc1S(=O)(=O)O`, the growth with T-47D breast is 106%; in the test on BT-549 breast, 113%; in the test on MDA-MB-435 melanoma, 115%; with SW-620 colon, 107%; with MCF7 breast, 104%; with HCT-116 colon, 107%. The growth is 113% with HCC-2998 colon and 103% with KM12 colon.

On to `O=C(c1ccc(O)c(Br)c1)c1ccc(O)c(Br)c1`, for which the growth in the test with T-47D breast was 106%; in the test on BT-549 breast, 100%; in the test with MDA-MB-435 melanoma, 118%; in the test with SW-620 colon, 109%; with MCF7 breast it was 117%; with HCT-116 colon it was 101%. The growth with HCC-2998 colon is 105%; in the test on KM12 colon it was 99.2%.

On to `Clc1ccc(Cc2nc3ccccc3s2)cc1`, for which the growth in the test with T-47D breast is 79.6%; with BT-549 breast, 86.7%; with MDA-MB-435 melanoma, 92.5%; in the test on SW-620 colon it was 101%; in the test with MCF7 breast it was 77.4%; with HCT-116 colon, 97.8%. For the same molecule, the growth was 103% in the test on HCC-2998 colon and 93.2% in the test with KM12 colon.

On to `S=C1SCN(Cc2cccs2)CN1Cc1cccs1`, for which the growth in the test on T-47D breast was 56.5%; in the test with BT-549 breast, 98.5%; in the test with MDA-MB-435 melanoma, 93.3%; with SW-620 colon it was 82.4%; in the test on MCF7 breast, 43.9%; in the test on HCT-116 colon it was 99.4%. Further, the growth in the test with HCC-2998 colon was 116%; in the test with KM12 colon it was 91.2%.

Turning to `O=C1c2ccccc2C(=O)c2c(O)c(Cl)cc(O)c21`, the growth was 28.1% in the test on T-47D breast; 98.7% in the test on BT-549 breast; 102% in the test on MDA-MB-435 melanoma; 72.6% in the test on SW-620 colon; 49.9% with MCF7 breast; 6.19% (active) with HCT-116 colon. Also, the growth was 102% in the test on HCC-2998 colon and 83.7% with KM12 colon.

(Values after PubChem BioAssay (NCI).)
